How the values were obtained:
Type in all cases: functional
Plasmodium falciparum [1] = test: GSK_TCMDC: Inhibition of Plasmodium falciparum 3D7 in whole red blood cells, using parasite LDH activity as an index of growth. Test compounds present at 2uM
Plasmodium falciparum [2] = test: GSK_TCMDC: Inhibition of Plasmodium falciparum Dd2 in whole red blood cells, using parasite LDH activity as an index of growth. Test compounds present at 2uM
HepG2 = test: GSK_TCMDC: Percent inhibition of human HepG2 cell line. Test compounds present at 10uM.

| SMILES | Inhibition (Plasmodium falciparum [1]) | Inhibition (Plasmodium falciparum [2]) | Inhibition (HepG2) |
| --- | --- | --- | --- |
| Cc1cc(=NN=Cc2ccc(F)cc2)c2ccc(F)cc2[nH]1 | 99% | 30% | 0% |
| Cc1nc2ccccc2n1C1CC2CCC(C1)N2CCCC1(c2ccccc2)CCN(C(=O)OCc2ccccc2)CC1.O=CO (centres undefined) | 90% | 29% | 46% |
| CC[C@H](C)[C@H](NC(=O)[C@H](CC1CCCCC1)[C@H](CC)N(O)C=O)C(=O)Nc1ccccn1 | 96% | 95% | 14% |
| O=C(/C=C/c1ccc(Cl)c(Cl)c1)NCCCCCN1CCC(NC(=O)Nc2ccc(Cl)cc2F)CC1 | 100% | 40% | 100% |
| COc1cc2nc(N(C)C)nc(Nc3ccc4c(cnn4Cc4ccccc4)c3)c2cc1OC | 100% | 100% | 90% |
| CCCc1cc(NC2CCN(C)CC2)nc(Nc2ccc(F)cc2)n1 | 95% | 16% | 20% |
| CC1(C)CN(CCC2CCC(NC(=O)/C=C/c3ccccc3F)CC2)Cc2ccc(C#N)cc21.Cl (centres undefined) | 89% | 82% | 0% |
| O=C(Nc1cc(Oc2ccc(O)cc2)cc([N+](=O)[O-])c1)c1cc(-c2ccc(F)cc2)no1 | 88% | 37% | 61% |
| CCCCCCCc1[nH]c2ccccc2c(=O)c1C | 97% | 96% | 48% |
| Cn1nccc1C(=O)NCCNCc1ccc(-c2ccc(-c3nc4cc(C(F)(F)F)ccc4[nH]3)cc2)cc1.O=C(O)C(F)(F)F | 100% | 99% | 35% |
| Cc1[nH]c(C)c(-c2ccc(-c3ccccc3Cl)nc2)c(=O)c1Cl | 98% | 97% | 0% |
| O=S(=O)(Nc1cccc(CCN2CCC(N3CCCCC3)CC2)c1)c1ccccc1C(F)(F)F | 82% | 32% | 21% |
| Cc1nn(-c2ccccc2)c2sc(C(=O)N(CCCN(C)C)c3nc(-c4ccccc4)cs3)cc12.Cl | 95% | 36% | 99% |
| Cc1ccc(-n2nc(-c3ccccc3)c3cc(C(=O)NCCN)sc32)cc1 | 92% | 43% | 28% |
| CCCCCCCN1CCC(NC(=O)Nc2ccnc3ccc(OC)cc23)C(CO)C1.O=C(O)C(=O)O (centres undefined) | 94% | 69% | 23% |
| COc1ccc(Nc2ncc3c(-c4cccc(NC(=O)Cc5cccc(O)c5)c4)c[nH]c3n2)cc1OC | 100% | 96% | 44% |
| O=C(c1cc(-c2cccs2)n[nH]1)N1CCN(S(=O)(=O)c2ccc(Cl)s2)CC1 | 84% | 80% | 20% |

| SMILES | Inhibition (Plasmodium falciparum [1]) | Inhibition (Plasmodium falciparum [2]) | Inhibition (HepG2) |
| --- | --- | --- | --- |
| CC(C)Nc1cc(C(=O)N[C@@H](Cc2ccccc2)[C@H](O)CNC2CCOCC2)c(F)c(N2CCCCS2(=O)=O)c1.O=CO | 98% | 98% | 2% |
| Cc1ccc(NC(=O)NC2CCN(c3ccnc4cc(Cl)ccc34)CC2)cc1.O=C(O)C(F)(F)F | 100% | 47% | 4% |
| COc1cc2c(cc1OCCN1CCC(N3CCCC3)CC1)N(C(=O)/C=C/c1ccccc1Cl)CC2.Cl | 100% | 68% | 38% |
| CCCOc1ccc(C(F)(F)F)cc1NC(=O)c1nc2nc(C)cc(C)n2n1 | 90% | 88% | 7% |
| COc1ccc(-c2cccc(NC(=O)c3cccc(C#N)c3)c2)cc1CN(C)CCN(C)C.O=C(O)C(F)(F)F | 99% | 21% | 0% |
| Cc1[nH]c(C)c(-c2ccc(-c3ccc(OCC(F)(F)F)cc3)nc2)c(=O)c1Cl | 94% | 96% | 3% |
| Br.CN(C)CCCOc1ccc(-c2csc(NC(=N)NCc3ccccc3)n2)cc1 | 100% | 97% | 57% |
| O=C(Nc1ccc(CC(=O)N2CCc3cc(Cl)c(N4CCN(C/C=C/c5ccccc5)CC4)cc32)cc1)Nc1cccc([N+](=O)[O-])c1 | 95% | 27% | 0% |
| Cc1cccc2nc(-c3cccc(-c4ccc(NC(=O)c5c[nH]cn5)cc4)c3)[nH]c12 | 100% | 48% | 8% |
| Cc1ccnc(NC(c2cccc(OCc3ccccc3)c2)c2ccc3cccnc3c2O)c1 (centres undefined) | 95% | 88% | 26% |
| CN(c1ccccc1)S(=O)(=O)c1cccc(NC(=O)c2ccc(-n3ccnc3)c([N+](=O)[O-])c2)c1 | 83% | 0% | 19% |
| COC(=O)CCCCCOc1cc(Cc2cnc(N)nc2N)cc(OC)c1OC | 90% | 0% | 0% |
| CCNC(=O)N1CCN(c2nc(-c3ccccc3)nc(COC)c2Cc2ccc(C)cc2)CC1 | 95% | 94% | 27% |
| COc1ccc2ccccc2c1CCCCN1CCN(CC(c2ccc(F)cc2)N2CCN(C3CCCC3)CC2)CC1.O=C(O)C(F)(F)F (centres undefined) | 88% | 51% | 88% |
| Cc1cccc2nc(-c3ccc(-c4ccc(CNCc5ccc(CN)cc5)cc4)s3)[nH]c12.O=C(O)C(F)(F)F | 100% | 85% | 4% |
| O=C(Nc1cccc(CN2CCCN(Cc3ccc(O)cc3)CC2)c1)c1ccc2ccccc2n1.O=C(O)C(F)(F)F | 90% | 22% | 13% |

— ChEMBL document CHEMBL1157539, “Thousands of chemical starting points for antimalarial lead identification” (Nature, 2010)
